Results reported in PubChem BioAssay (Tox21).
Results filed as inconclusive are left out. Where a call stands in place of a potency, no number is given. Activity calls are given as the source filed them. Calls follow the shape of the full dose curve.

Assay: cAMP Responsive Elements (CRE) small molecule agonists, cell-based qHTS assay (AID 1963590)
Details: CRE-bla HEK293T, beta-lactamase FRET ratio, 3 h; series mostly up to 92.4 µM
Text: U.S. Tox21 Program National Center for Advancing Translational Sciences [NCATS] Division of Preclinical Innovation [DPI] U.S. Environmental Protection Agency [EPA] National Institutes of Environmental Health Sciences [NIEHS] National Toxicology Program [NTP] U.S. Food and Drug Administration [FDA] Tox21 Assay Overview: CREB (cyclic-AMP Responsive Element Binding Protein) is a cellular transcription factor. It binds to certain DNA sequences called cAMP Responsive Elements (CRE) and regulates the transcription of the genes. […] This cell line can be used to find agonists/antagonists of the cyclic AMP signaling pathway. The activation of the report gene under culture conditions can be detected by fluorescence intensity. This cell line has been used to screen the Tox21 10K compound library to identify agonists that induce oxidative stress.
Tox21 Assay Protocol Summary: CRE-bla Hek 293T cells were suspended in assay medium (DMEM containing 10% dialyzed FBS, 0.1 mM NEAA, 1 mM sodium pyruvate and 25 mM HEPES) and dispensed at 2,000 cells/5 uL /well into 1536-well black wall/clear bottom plates using a Multidrop Combi (ThermoFisher Scientific, Waltham, MA) dispenser. After the assay plates were incubated at 37 C/5% CO2 for 18 hrs, 23 nL of compounds dissolved in DMSO, positive controls or DMSO only was transferred to the assay plate by a pintool workstation (Kalypsys, San Diego, CA). After the plates were incubated at 37 C/5% CO2 for 3 hrs, 1 uL of LiveBLAzer B/G FRET substrate (Invitrogen, Carlsbad, CA) was added to each well using Bioraptr Flying Reagent Dispenser (FRD, Aurora Discovery, San Diego, CA). The plates were incubated at room temperature for 2 h.
For `COP(=O)(OC)OC`, the Potency was “inactive”.
For `CC(C)(C1CCC(O)CC1)C1CCC(O)CC1` (stereo not given), the Potency was “inactive”.
For `CN(C)N=O`, the Potency was “inactive”.
With `CCNc1nc(NC(C)C)nc(SC)n1` the Potency was “inactive”.
With `CCCCOCCOP(=O)(OCCOCCCC)OCCOCCCC` the Potency was “inactive”.
For `CCCCC#N`, the Potency was “inactive”.
In the case of `CCOP(=O)(OCC)Oc1ccc([N+](=O)[O-])cc1`, the Potency is reported as “inactive”.
For `CCCC1CCCCN1` (stereo not given), the Potency was “inactive”.
In the case of `CNC`, the Potency is reported as “inactive”.
For `O=C/C(Cl)=C(/Cl)C(=O)O`, the Potency was “inactive”.
In the case of `ClC(Cl)(Cl)c1ccccc1`, the Potency is reported as “inactive”.
For `CN(C)C(=S)S`, the Potency was “inactive”.
For `CN1CC[C@]23c4c5ccc(O)c4O[C@H]2[C@@H](O)CC[C@H]3[C@H]1C5`, the Potency was “inactive”.
In the case of `CCc1ccccc1C`, the Potency is reported as “inactive”.
In the case of `CN(C)N`, the Potency is reported as “inactive”.
For `O=C(O)CF`, the Potency was “inactive”.
For `N#Cc1cccnc1`, the Potency was “inactive”.
In the case of `C=C(C#N)CCC#N`, the Potency is reported as “inactive”.
For `CCCCN(CC)c1c([N+](=O)[O-])cc(C(F)(F)F)cc1[N+](=O)[O-]`, the Potency was “inactive”.
With `c1ccoc1` the Potency was “inactive”.
In the case of `C=CCc1cc(OC)c2c(c1)OCO2`, the Potency is reported as “inactive”.
In the case of `CON(C)C(=O)Nc1ccc(Cl)cc1`, the Potency is reported as “inactive”.
In the case of `C#CCOC(C(=O)OCCN(C)C)(c1ccccc1)c1ccccc1`, the Potency is reported as “inactive”.
In the case of `O=[N+]([O-])c1ccccc1`, the Potency is reported as “inactive”.
For `O=C(O)CC[N+](=O)[O-]`, the Potency was “inactive”.
For `Clc1nc(Cl)nc(Cl)n1`, the Potency was “inactive”.
With `Cc1cc(-c2cc(C)c(N)c(C)c2)cc(C)c1N` the Potency was “inactive”.
In the case of `O=[N+]([O-])c1cccc2ccccc12`, the Potency is reported as “inactive”.
For `O=NN(c1ccccc1)c1ccccc1`, the Potency was “inactive”.
For `O=c1nc(O)n(Cl)c(=O)n1Cl`, the Potency was “inactive”.
In the case of `CCCC[n+]1ccccc1C`, the Potency is reported as “inactive”.
For `C=CC(Cl)CCl` (stereo not given), the Potency was “inactive”.
In the case of `CCCCCCCCOC(=O)c1ccc(C(=O)OCCCCCCCC)c(C(=O)OCCCCCCCC)c1`, the Potency is reported as “inactive”.
With `C/C(=N\NC(=O)Nc1cc(F)cc(F)c1)c1ncccc1C(=O)O` the Potency was “inactive”.
For `CCC(C)c1cc([N+](=O)[O-])cc([N+](=O)[O-])c1O` (stereo not given), the Potency was “inactive”.
With `CC(C)C#N` the Potency was “inactive”.
For `CCn1cc[n+](C)c1`, the Potency was “inactive”.
In the case of `CCC(Cl)[N+](=O)[O-]` (stereo not given), the Potency is reported as “inactive”.
In the case of `CCBr`, the Potency is reported as “inactive”.
With `CCN(CC)N=O` the Potency was “inactive”.
